The results in this text go back to PubChem BioAssay (NCATS).

Test [1] can be described thus: NS1 protein of Zika virus - qHTS assay to identify small molecule inhibitors in human HEK 293 cells (AID 1347053). Also: series mostly up to about 46 µM; nearly all actives have a fitted effect of over 55% in size. In outline:
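Inhibition of NS1 expression was scored in HEK 293 cells given compound 1 h ahead of MR766 virus (MOI = 0.5). Following 24 h at 37 C, two anti-NS1 antibodies generated a TR-FRET signal, scaled between uninfected and infected controls.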
On the technique in general: In qHTS, concentration-response curves come from the screen itself.

Test [2] in a line: qHTS of pediatric cancer cell lines to identify multiple opportunities for drug repurposing: Primary screen for TC32 cells (AID 1347089). Also: nearly all actives have a fitted effect of over 60% in size. In outline:
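Measured quantity: luminescence from CellTiter-Glo, reflecting metabolically active TC32 cells following 48 h of compound. Curves came straight from multi-point titrations, with 8 or 11 points in primary and 11 in confirmatory screening.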

The nature of test [3]: qHTS of pediatric cancer cell lines to identify multiple opportunities for drug repurposing: Primary screen for DAOY cells (AID 1347090). Also: series mostly up to about 46 µM; nearly all actives have a fitted effect of over 55% in size. In outline:
(§1)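 Viability measured as metabolically active cells via CellTiter-Glo luminescence following 48 hours of compound exposure, 11-point dilutions in confirmatory testing. 500-1,000 cells/well plated 5 hours before dosing; controls were DMSO and 2.3 µM bortezomib.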

A short description of test [4]: qHTS of pediatric cancer cell lines to identify multiple opportunities for drug repurposing: Primary screen for A673 cells (AID 1347092). Also: nearly all actives have a fitted effect of over 45% in size. In a few lines:
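Cells are plated, rested 5 h, dosed by pintool, incubated 48 h, then lysed with CellTiter-Glo and read by luminescence. DMSO is the neutral control; bortezomib at 2.3 uM final is the positive control.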

Test [5] in a line: qHTS of pediatric cancer cell lines to identify multiple opportunities for drug repurposing: Primary screen for SK-N-MC cells (AID 1347093). Also: potency is read from the fitted curve at half-maximal effect. In outline: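 Metabolically active cells were quantified by ATP-dependent luminescence (CellTiter-Glo, 15 min at room temperature) following 48 h treatment. Cells had been plated at 500-1,000 per well and settled for 5 h beforehand.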
Test [6] can be described thus: qHTS of pediatric cancer cell lines to identify multiple opportunities for drug repurposing: Primary screen for BT-37 cells (AID 1347094). Also: series mostly up to about 57 µM. In outline:
(§2)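 CRCs from 8- or 11-point titrations (lowest final 0.59 nM NPC, 0.78 nM MIPE). Cell viability: CellTiter-Glo after 48 h incubation, 15 min room-temperature development, luminescence imaging.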

A short description of test [7]: qHTS of pediatric cancer cell lines to identify multiple opportunities for drug repurposing: Primary screen for NB-EBc1 cells (AID 1347095). Also: potency is read from the fitted curve at half-maximal effect. In a few lines: as §2
Test [8] can be described thus: qHTS of pediatric cancer cell lines to identify multiple opportunities for drug repurposing: Primary screen for U-2 OS cells (AID 1347096). Also: nearly all actives have a fitted effect of over 50% in size. In a few lines: (§3)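 Viability after 48 h compound treatment at 37C, 500-1,000 cells/well, read as ATP luminescence with CellTiter-Glo. Primary screens used 11-point (MIPE, 0.78 nM-46 µM) or 8-point (NPC, 0.59 nM-46 µM) final concentrations; follow-up screens used 11-point dilutions.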

Test [9] is described as follows: qHTS of pediatric cancer cell lines to identify multiple opportunities for drug repurposing: Primary screen for Saos-2 cells (AID 1347097). Also: nearly all actives have a fitted effect of over 40% in size. Also: potency is read from the fitted curve at half-maximal effect. In outline:
as §2

Test [10] can be described thus: qHTS of pediatric cancer cell lines to identify multiple opportunities for drug repurposing: Primary screen for SK-N-SH cells (AID 1347098).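 Also: DMSO served as neutral control and bortezomib at 2.3 µM as positive control; nearly all actives have a fitted effect of over 65% in size.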 In outline:
(§4)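 Cells (500-1,000/well) rested 5 h, then received compounds for 48 h; metabolically active cells were measured by CellTiter-Glo luminescence. Final concentrations spanned up to 46 µM (MIPE, 11-point) or 0.59 nM-46 µM (NPC, 8-point) in primary screens, 11-point in follow-ups.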

Test [11] is described as follows: qHTS of pediatric cancer cell lines to identify multiple opportunities for drug repurposing: Primary screen for NB1643 cells (AID 1347099). Also: nearly all actives have a fitted effect of over 50% in size. In a few lines:
as §2

Test [12] is described as follows: qHTS of pediatric cancer cell lines to identify multiple opportunities for drug repurposing: Primary screen for BT-12 cells (AID 1347101). Also: nearly all actives have a fitted effect of over 25% in size. In a few lines: as §4
A short description of test [13]: qHTS of pediatric cancer cell lines to identify multiple opportunities for drug repurposing: Primary screen for Rh18 cells (AID 1347102). Also: nearly all actives have a fitted effect of over 65% in size. In outline: as §3
A short description of test [14]: qHTS of pediatric cancer cell lines to identify multiple opportunities for drug repurposing: Primary screen for OHS-50 cells (AID 1347103). Also: nearly all actives have a fitted effect of over 40% in size. Also: potency is read from the fitted curve at half-maximal effect. In a few lines:
as §4

Test [15] is described as follows: qHTS of pediatric cancer cell lines to identify multiple opportunities for drug repurposing: Primary screen for RD cells (AID 1347104). Also: nearly all actives have a fitted effect of over 55% in size. In a few lines: as §2
Test [16] can be described thus: qHTS of pediatric cancer cell lines to identify multiple opportunities for drug repurposing: Primary screen for LAN-5 cells (AID 1347100). Also: potency is read from the fitted curve at half-maximal effect. In a few lines: as §3
Test [17] can be described thus: qHTS of pediatric cancer cell lines to identify multiple opportunities for drug repurposing: Primary screen for SJ-GBM2 cells (AID 1347091). In outline: as §1

Records with an inconclusive call do not appear. Active and inactive are the calls of the source. Calls follow the shape of the dose curve; as a rule, active = well fitted curve in the direction sought with a large enough effect; inconclusive = small, poorly fitted or top-dose-only effect, or another doubt; inactive = no such curve, though single readings can be large; an effect the other way counts as inactive or inconclusive.

On to `CC(=O)OCC(=O)[C@@]1(O)[C@H](C)C[C@H]2[C@@H]3CCC4=CC(=O)C=C[C@]4(C)[C@@]3(F)[C@@H](O)C[C@@]21C`, for which the Potency entry in [1], in test [2], in test [3], in [4], in test [5] and in test [6] was “inactive” in each case. The Potency entry in test [7], in test [8], in test [9], in test [10], in test [11] and in test [12] was “inactive” throughout. The Potency entry in test [13], in test [14] and in test [15] was “inactive” throughout.

On to `C[C@H]1C[C@H]2[C@@H]3CCC4=CC(=O)C=C[C@]4(C)[C@@]3(Cl)[C@@H](O)C[C@]2(C)[C@@]1(O)C(=O)CO`, for which the Potency entry in test [1], in [2], in test [3], in test [4], in test [6] and in test [7] was “inactive” each time. Moreover, the Potency result in test [8], in test [9], in test [10], in [11], in test [16] and in test [12] was “inactive” each time. Besides, the Potency entry in test [13] and in test [15] was “inactive” in each case. Besides, the Potency in [5] was 15 µM (active); in [14], 24.6 µM (active).

Turning to `C#C[C@]1(OC(C)=O)CC[C@H]2[C@@H]3CCC4=C[C@@H](OC(C)=O)CC[C@@H]4[C@H]3CC[C@@]21C`, the Potency entry in test [1], in test [2], in test [3], in [17], in [10] and in test [11] was “inactive” each time. Besides, the Potency result in test [13] is “inactive”. Also, in test [14], the Potency is 15.5 µM (active).

As for `CN1CCN(C(c2ccccc2)c2ccccc2)CC1`, the Potency entry in test [1], in test [2], in test [3], in test [4], in [5] and in [6] was “inactive” each time. In addition, the Potency entry in test [7], in test [8], in test [9], in test [11], in [16] and in test [12] was “inactive” each time. Moreover, the Potency entry in test [13] and in test [15] was “inactive” throughout.

As to `C=C1C(=C/C=C2\CCC[C@]3(C)[C@@H]([C@H](C)/C=C/[C@@H](O)C4CC4)CC[C@@H]23)C[C@@H](O)C[C@@H]1O`, the Potency result in test [1], in test [2], in [3], in test [17], in test [13] and in test [15] was “inactive” each time. The Potency in [14] was 30.9 µM (active).

Regarding `CCCCc1nc(Cl)c(CO)n1Cc1ccc(-c2ccccc2-c2nn[nH]n2)cc1`, the Potency result in test [1], in test [2], in [3], in [4], in test [6] and in [7] was “inactive” throughout. The Potency result in test [8], in test [9], in [10], in test [11], in test [16] and in [12] was “inactive” throughout. The Potency result in test [13], in [14] and in test [15] was “inactive” each time.

`CN(C)CC/C=C1/c2ccccc2COc2ccc(CC(=O)O)cc21`: the Potency entry in test [1], in [2], in test [3], in test [4], in test [5] and in test [6] was “inactive” in each case. Besides, the Potency entry in [8], in test [9], in test [10], in [11], in test [12] and in test [13] was “inactive” throughout. The Potency entry in test [14] and in test [15] was “inactive” throughout.

On to `C=CCc1ccc(O)c(OC)c1`, for which the Potency result in test [1], in test [2], in test [3], in test [4], in test [5] and in test [6] was “inactive” throughout. The Potency result in [7], in [8], in test [9], in [10], in [16] and in test [12] was “inactive” in each case. For the same compound, the Potency entry in [13] is “inactive”.

For the compound `O=C(OCCOCCO)c1ccccc1Nc1cccc(C(F)(F)F)c1`, the Potency entry in test [1], in [2], in test [3], in test [4], in test [5] and in test [6] was “inactive” throughout. Further, the Potency entry in [8], in [11], in test [13] and in test [15] was “inactive” throughout.

Consider `Cc1ccnc(NS(=O)(=O)c2ccc(N)cc2)n1`, for which the Potency result in test [1], in test [3], in test [17], in test [4], in test [5] and in test [6] was “inactive” in each case. Besides, the Potency entry in [7], in test [8], in test [9], in test [10], in test [11] and in test [16] was “inactive” throughout. Besides, the Potency result in test [12], in test [13], in [14] and in [15] was “inactive” each time.

Take `C/C=C(/C(=C/C)c1ccc(O)cc1)c1ccc(O)cc1`: the Potency result in [1], in test [2], in test [6], in [8], in test [16] and in [13] was “inactive” each time. Moreover, the Potency in [5] is 8.41 µM (active); in test [7] it was 18.8 µM (active); in [9], 21.1 µM (active).

For the compound `CCOC(=O)/C=C(C)/C=C/C=C(C)/C=C/c1c(C)cc(OC)c(C)c1C`, the Potency entry in [1], in test [2], in [3], in test [4], in [6] and in test [7] was “inactive” in each case. Further, the Potency result in test [8], in [9], in test [10], in [16], in test [13] and in test [15] was “inactive” each time. Further, the Potency in test [14] was 24.6 µM (active).

On to `CC(C)=CCC1C(=O)N(c2ccccc2)N(c2ccccc2)C1=O`, for which the Potency entry in test [1], in test [2], in [3], in test [6], in test [8] and in [13] was “inactive” in each case. Further, the Potency entry in test [15] was “inactive”. Further, the Potency in test [7] was 21.1 µM (active); in test [16], 29.9 µM (active).

Turning to `CC(=O)Oc1ccc2c(c1)CC[C@@H]1[C@@H]2CC[C@]2(C)[C@@H](O)CC[C@@H]12`, the Potency entry in test [1], in test [2], in test [3], in test [8], in test [13] and in test [15] was “inactive” throughout. Moreover, in [9], the Potency was 23.7 µM (active).

In the case of `O=C(O)CCCCC(=O)O`, the Potency entry in [1], in [3], in test [17], in test [4], in test [5] and in [6] was “inactive” throughout. Also, the Potency result in test [7], in [8], in [9], in test [10], in test [11] and in [16] was “inactive” each time. Also, the Potency entry in test [12], in test [13] and in [15] was “inactive” throughout.

`c1ccc(CNCCNCc2ccccc2)cc1`: the Potency entry in test [1], in [3], in test [17], in [4], in test [5] and in test [6] was “inactive” in each case. For the same compound, the Potency result in test [7], in test [8], in [9], in test [10], in test [11] and in test [16] was “inactive” each time. Moreover, the Potency entry in test [12], in test [13] and in test [14] was “inactive” each time.

As for `CC(=O)Oc1ccc(C(=C2CCCCC2)c2ccc(OC(C)=O)cc2)cc1`, the Potency entry in test [1], in test [2], in [3], in [4], in [6] and in test [7] was “inactive” each time. The Potency entry in test [8], in [9], in [10], in test [16], in test [12] and in test [13] was “inactive” each time. Also, the Potency entry in test [14] and in [15] was “inactive” in each case.
